# PubChem BioAssay (Tox21)
# Values without a mark were called inactive. Inconclusive results are not listed. Where a call stands in place of a potency, no number is given. Activity calls are given as the source filed them. Unless noted, calls come from the whole dose curve; as a rule, active = well fitted curve in the direction sought with a large enough effect in the repeat runs; inconclusive = weak or mixed curves; inactive = flat fitted curve, though single readings scatter.
# What was measured:
# [1] = qHTS assay to test for compound auto fluorescence at 535 nm (green) in HEK293 cells (AID 720680)
# [2] = qHTS assay to test for compound auto fluorescence at 460 nm (blue) in HEK293 cell free culture (AID 720681)
# Summary of the method: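 Test compounds were pinned into cell-free culture medium (DMEM with 10% FBS) and fluorescence was read directly at Ex/Em 405/460 nm. Signals were expressed as fluorescence equivalents of triamterene, with DMSO vehicle as control.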
# [3] = qHTS assay to test for compound auto fluorescence at 535 nm (green) in HEK293 cell free culture (AID 720682)
# Summary of the method: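 Intrinsic compound fluorescence is measured in culture medium containing 10% FBS, with excitation at 485 nm and detection at 535 nm, referenced to fluorescein.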
# [4] = qHTS assay to test for compound auto fluorescence at 590 nm (red) in HEK293 cell free culture (AID 720683)
# Summary of the method: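 Tox21 10K library compounds were pinned into cell-free DMEM with 10% FBS and fluorescence was read at excitation 540 nm. Activity is expressed as Rose Bengal sodium equivalency.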
# [5] = qHTS assay to test for compound auto fluorescence at 590 nm (red) in HepG2 cell free culture (AID 720684)
# Summary of the method: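 Readout: intrinsic compound fluorescence at 590 nm emission after 540 nm excitation, scaled to Rose Bengal sodium. Matrix was cell-free MEM with 10% FBS; DMSO vehicle wells served as control.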
# [6] = qHTS assay to test for compound auto fluorescence at 460 nm (blue) in HepG2 cell free culture (AID 720685)
# Summary of the method: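 Cell-free plates of MEM plus 10% FBS received 23 nL compound or DMSO vehicle; blue-channel (405/460 nm) intensity scored against triamterene as reference fluorophore.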
# [7] = qHTS assay to test for compound auto fluorescence at 535 nm (green) in HepG2 cell free culture (AID 720686)
# [8] = qHTS assay to test for compound auto fluorescence at 460 nm (blue) in HepG2 cells (AID 720687)
# Summary of the method: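 Cells (2,000/well in MEM with 10% FBS) attached overnight at 37 C, then were exposed to compound or DMSO for 1 hr at 37 C, 5% CO2. Fluorescence read at Ex/Em 405/460 nm, expressed as triamterene-equivalent signal.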
# [9] = biological target: Glucocorticoid receptor (Homo sapiens) (UniProt P04150); test: qHTS assay to identify small molecule agonists of the glucocorticoid receptor (GR) signaling pathway (AID 720691; active = well fitted activation curve with a large enough effect in the signal ratio in the repeat runs, not every such curve was filed as active; the % refers to the signal ratio; note: potency is the fitted concentration of half-maximal effect)
# Summary of the method: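 Cells: GR-bla HeLa, endogenous GR with stably integrated GRE-beta-lactamase reporter. Treatment 18 h, 37 C, compounds delivered in DMSO. Detection via LiveBLAzer B/G FRET substrate, 2 h RT, fluorescence intensity.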
# Sequence of Glucocorticoid receptor (Homo sapiens) (P04150 whole entry, looked up): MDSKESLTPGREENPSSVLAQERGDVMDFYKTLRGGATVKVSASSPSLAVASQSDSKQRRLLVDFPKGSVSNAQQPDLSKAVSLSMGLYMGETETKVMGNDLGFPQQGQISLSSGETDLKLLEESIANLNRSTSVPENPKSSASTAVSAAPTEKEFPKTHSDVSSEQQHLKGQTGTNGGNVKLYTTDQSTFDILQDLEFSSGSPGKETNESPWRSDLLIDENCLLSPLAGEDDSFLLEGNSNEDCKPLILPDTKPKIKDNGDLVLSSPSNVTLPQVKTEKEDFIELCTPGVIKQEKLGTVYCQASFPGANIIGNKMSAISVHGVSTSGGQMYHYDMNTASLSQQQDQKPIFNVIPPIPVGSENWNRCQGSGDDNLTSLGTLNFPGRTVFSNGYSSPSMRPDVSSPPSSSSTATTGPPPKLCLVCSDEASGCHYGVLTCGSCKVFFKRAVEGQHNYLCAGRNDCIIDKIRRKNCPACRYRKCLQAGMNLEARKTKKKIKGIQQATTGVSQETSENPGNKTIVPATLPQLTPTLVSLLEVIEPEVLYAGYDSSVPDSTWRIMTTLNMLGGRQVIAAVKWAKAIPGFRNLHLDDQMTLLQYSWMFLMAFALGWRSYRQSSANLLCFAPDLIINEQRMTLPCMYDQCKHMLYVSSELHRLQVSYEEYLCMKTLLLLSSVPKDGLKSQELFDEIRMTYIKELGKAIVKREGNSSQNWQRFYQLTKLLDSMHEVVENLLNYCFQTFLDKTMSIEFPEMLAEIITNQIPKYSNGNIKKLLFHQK
Compound,outcome [1],Potency [2],outcome [3],outcome [4],outcome [5],Potency [6],outcome [7],Potency [8],Potency [9],"fluorescence, % of fluorescein [1]","fluorescence, % of fluorescent control [2]",activity change [3],"fluorescence, % of fluorescent control [4]","fluorescence, % of Rose Bengal [5]","fluorescence, % of fluorescent control [6]","fluorescence, % of fluorescein control [7]","fluorescence, % of fluorescent control [8]"
Clc1ccc(C(Cl)(Cl)Cl)c(Cl)c1,inactive,inactive,inactive,inactive,inactive,inactive,inactive,inactive,–,–,–,–,–,–,–,–,–
Fc1cccc(Cl)c1CCl,inactive,inactive,inactive,inactive,inactive,inactive,inactive,inactive,inactive,–,–,–,–,–,–,–,–
COC(=O)N(C(=O)N1CO[C@@]2(C(=O)OC)Cc3cc(Cl)ccc3C2=N1)c1ccc(OC(F)(F)F)cc1,inactive,inactive,inactive,inactive,inactive,inactive,inactive,inactive,–,–,–,–,–,–,–,–,–
COC12CC[C@@]3(C[C@@H]1C(C)(O)C(C)(C)C)[C@H]1Cc4ccc(O)c5c4[C@@]3(CCN1CC1CC1)[C@H]2O5 (stereo not given in full),inactive,inactive,inactive,inactive,inactive,inactive,inactive,inactive,–,–,–,–,–,–,–,–,–
NNC(=O)c1ccccc1,inactive,inactive,inactive,inactive,inactive,inactive,inactive,inactive,inactive,–,–,–,–,–,–,–,–
C1CCC2CCCCC2C1 (stereo not given),inactive,inactive,inactive,inactive,inactive,inactive,inactive,inactive,inactive,–,–,–,–,–,–,–,–
FC(Cl)(Cl)Cl,inactive,inactive,inactive,inactive,inactive,inactive,inactive,inactive,inactive,–,–,–,–,–,–,–,–
CCOC(=O)C1(c2ccccc2)CCN(CCC(C#N)(c2ccccc2)c2ccccc2)CC1,inactive,inactive,inactive,inactive,inactive,inactive,inactive,inactive,60 µM (active),–,–,–,–,–,–,–,–
CC(C)(C)c1ccc(CSc2cnn(C(C)(C)C)c(=O)c2Cl)cc1,inactive,inactive,inactive,inactive,inactive,inactive,inactive,inactive,inactive,–,–,–,–,–,–,–,–
CN(C)C(=S)[S-].CN(C)C(=S)[S-].[Cu+2],–,–,–,–,–,–,–,–,–,-0.0159% [at 18.6 µM],-0.0097% [at 18.6 µM],0.0031% [at 18.6 µM],0.0139% [at 18.6 µM],0.0949% [at 18.6 µM],-0.0974% [at 18.6 µM],0.0404% [at 18.6 µM],0.125% [at 18.6 µM]
O=[N+]([O-])c1ccc(Oc2ccc(C(F)(F)F)cc2[N+](=O)[O-])cc1,inactive,inactive,inactive,inactive,inactive,inactive,inactive,inactive,inactive,–,–,–,–,–,–,–,–
Cc1cc(C)c(C2=C(OC(=O)CC(C)(C)C)C3(CCCC3)OC2=O)c(C)c1,inactive,inactive,inactive,inactive,inactive,inactive,inactive,inactive,inactive,–,–,–,–,–,–,–,–
N#CC(Cl)Cl,inactive,inactive,inactive,inactive,inactive,inactive,inactive,inactive,–,–,–,–,–,–,–,–,–
CCC(C)(C)C(=O)OC1=C(c2ccc(Cl)cc2Cl)C(=O)OC12CCCCC2,inactive,inactive,inactive,inactive,inactive,inactive,inactive,inactive,inactive,–,–,–,–,–,–,–,–
CCCCCCCCCBr,inactive,inactive,inactive,inactive,inactive,inactive,inactive,inactive,inactive,–,–,–,–,–,–,–,–
CC(=O)C(Cl)(Cl)Cl,inactive,inactive,inactive,inactive,inactive,inactive,inactive,inactive,inactive,–,–,–,–,–,–,–,–
CN(C)C1CSSSC1,inactive,inactive,inactive,inactive,inactive,inactive,inactive,inactive,inactive,–,–,–,–,–,–,–,–
CC1(c2ccc(Oc3ccccc3)cc2)OC(=O)N(Nc2ccccc2)C1=O (stereo not given),inactive,inactive,inactive,inactive,inactive,inactive,inactive,inactive,–,–,–,–,–,–,–,–,–
COc1ccc(N)cc1N,inactive,inactive,inactive,inactive,inactive,inactive,inactive,inactive,inactive,–,–,–,–,–,–,–,–
